Laboratory results: PubChem BioAssay (NCI)
This is part of a sample that, as a whole, favours compounds with a hit. Of some 79,000 tested, about 15% had one in any assay. A number with no mark means an inactive call. Active and inactive are the calls of the source. Cut-off read from the data, not from the text of the source: active = growth inhibition above about 70%; inactive = the rest.

Tests used:
[1] = NCI Yeast Anticancer Drug Screen. Data for the rad50 strain (AID 155);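 note: 0% = growth of vehicle-only cultures of the same strain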; conditions: S. cerevisiae rad50 strain growth inhibition, stronger effect = higher value
In short: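 Inhibition values express reduced yeast growth in compound-treated cultures relative to vehicle-treated controls.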

[2] = NCI Yeast Anticancer Drug Screen. Data for the mec2-1 strain (AID 157); conditions: S. cerevisiae mec2-1 strain, stronger effect = higher value
In short: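 Growth inhibition is read against vehicle-treated controls after compound exposure of the mec2-1 yeast strain, which is defective in DNA damage repair or cell cycle control.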

[3] = NCI Yeast Anticancer Drug Screen. Data for the sgs1 mgt1 strain (AID 161);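 note: 0% = growth of cultures given vehicle only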; conditions: S. cerevisiae sgs1 mgt1 strain, stronger effect = higher value
In short: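 Yeast cells carrying a defined DNA-repair defect were exposed to test compounds. Growth inhibition was measured relative to vehicle-treated controls.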

[4] = NCI Yeast Anticancer Drug Screen. Data for the cln2 rad14 strain (AID 165);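 note: 0% = growth equal to vehicle treated cultures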; conditions: S. cerevisiae cln2 rad14 strain, stronger effect = higher value
In short: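 Growth inhibition, relative to vehicle-treated controls, is the read-out. The test organism is a yeast strain with defined genetic alterations, cln2 rad14.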

[5] = NCI Yeast Anticancer Drug Screen. Data for the bub3 strain (AID 167); conditions: S. cerevisiae bub3 mutant strain, stronger effect = higher value
In short: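 Steps: expose the mutant yeast strain to compound; grow alongside vehicle-treated cultures; measure growth; express inhibition against the vehicle cultures.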

[6] = NCI Yeast Anticancer Drug Screen. Data for the mlh1 rad18 strain (AID 175); conditions: S. cerevisiae mlh1 rad18 strain growth inhibition, stronger effect = higher value
In short: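 Cells of a genetically altered yeast strain, deficient in DNA damage repair, were treated with compound. Their growth was then compared with that of vehicle-treated cultures to give inhibition.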

[7] = at 5.0 µM (retest, dose inferred, filed as 0.5)
[8] = at 50.0 µM (retest, dose inferred, filed as 5.0)

| SMILES | growth inhibition [1, 7] | growth inhibition [1, 8] | growth inhibition ([1]; at 50.0 µM) | growth inhibition [2, 7] | growth inhibition [2, 8] | growth inhibition ([2]; at 50.0 µM) | growth inhibition [3, 7] | growth inhibition [3, 8] | growth inhibition ([3]; at 50.0 µM) | growth inhibition [4, 7] | growth inhibition [4, 8] | growth inhibition ([4]; at 50.0 µM) | growth inhibition [5, 7] | growth inhibition [5, 8] | growth inhibition ([5]; at 50.0 µM) | growth inhibition [6, 7] | growth inhibition [6, 8] | growth inhibition ([6]; at 50.0 µM) |
| --- | --- | --- | --- | --- | --- | --- | --- | --- | --- | --- | --- | --- | --- | --- | --- | --- | --- | --- |
| CN(C)c1cc2c(cc1[N+](=O)[O-])-c1ccccc1C2O (configuration not stated) | 5% | 48% | 91.4% (active) | -1% | 28% | 29.9% | 0% | 57% | 56.6% | -4% | 34% | 41.4% | -6% | 60% | 70.5% (active) | 5% | 74% (active) | 86.6% (active) |
| Oc1cc2ccccc2cc1O | 6% | 90% (active) | 95.5% (active) | 5% | 77% (active) | 86% (active) | 2% | 88% (active) | 93.8% (active) | 3% | 90% (active) | 92.4% (active) | 5% | 92% (active) | 96.1% (active) | 5% | 93% (active) | 96% (active) |
| [N-]=[N+]=NC1=CC(=O)c2cccc3cccc1c23 | 45% | 99% (active) | 80.8% (active) | 31% | 99% (active) | 86.5% (active) | 65% | 99% (active) | 87.6% (active) | 47% | 98% (active) | 80.1% (active) | 32% | 99% (active) | 89% (active) | 72% (active) | 99% (active) | 89.5% (active) |
| c1ccc([CH2][Sn]([CH2]c2ccccc2)([S]c2cccc3cccnc23)[S]c2cccc3cccnc23)cc1 | 67% | 24% | 94.2% (active) | 61% | 18% | 92.5% (active) | 65% | 59% | 89.6% (active) | 17% | -5% | 84.5% (active) | 61% | 30% | 93% (active) | 46% | 16% | 93.5% (active) |
| O=C(CC(=O)c1ccccc1NC1=Cc2ccccc2C(=O)C1=O)C(=O)NC1=C(Cl)C(=O)c2ccccc2C1=O | 36% | 92% (active) | 88% (active) | 21% | 82% (active) | 86.2% (active) | 14% | 86% (active) | 85.7% (active) | 16% | 66% | 82.7% (active) | 14% | 94% (active) | 84.9% (active) | 37% | 90% (active) | 86.2% (active) |
| COC(=O)c1c(C)cccc1C1CN=NC12Cc1ccc(C)c(C)c1C2=O (configuration not stated) | 2% | 31% | 61% | 0% | 47% | 43.2% | 13% | 56% | 68.5% | 1% | 44% | 54.1% | 8% | 81% (active) | 78.7% (active) | -1% | 57% | 72.8% (active) |
| O=C(Oc1cccc2cccnc12)c1cccnc1 | 93% (active) | 98% (active) | 93.5% (active) | 58% | 99% (active) | 99.2% (active) | 89% (active) | 99% (active) | 98% (active) | 43% | 94% (active) | 92.2% (active) | 97% (active) | 98% (active) | 97.8% (active) | 82% (active) | 98% (active) | 97.5% (active) |
| O=c1c2ccccc2nc(-c2ccccc2)n1NC(=S)Nc1ccc(Cl)cc1[N+](=O)[O-] | -3% | 17% | 23.1% | -7% | 10% | -1.6% | 4% | 15% | 40.6% | 8% | 14% | -29.4% | -5% | 29% | 71.4% (active) | 2% | 10% | 25.8% |
| C/C=C/C(=O)NCC(C(C)C)/[N+]([O-])=N/O (configuration not stated) | 94% (active) | 95% (active) | 91.8% (active) | 95% (active) | 95% (active) | 93.3% (active) | 97% (active) | 97% (active) | 93.3% (active) | 80% (active) | 82% (active) | 91.2% (active) | 87% (active) | 86% (active) | 91.8% (active) | 97% (active) | 97% (active) | 91.9% (active) |
